Experiment in all cases: NCI-60 one-dose screen, 48 h (100 = growth as untreated, 0 = no growth, -100 = all killed)
Experiment [1] concerns HCT-15 colon.
Experiment [2] has as its system HT29 colon.
Experiment [3] concerns SNB-75 CNS.
The subject of experiment [4] is SNB-19 CNS.
Experiment [5] has as its system U251 CNS. Particulars: 10 µM unless noted.
Experiment [6] concerns PC-3 prostate.
The test system of experiment [7] is UACC-62 melanoma.
In experiment [8] the test system is LOX IMVI melanoma. To be noted: 10 µM unless noted.
The test system of experiment [9] is SK-MEL-28 melanoma.
Experiment [10] concerns SK-MEL-2 melanoma.
Experiment [11] has as its system EKVX NSCLC.
Experiment [12] deals with UO-31 renal.
Experiment [13] concerns TK-10 renal.
In experiment [14] the test system is ACHN renal.
Experiment [15] relates to CAKI-1 renal.
For experiment [16], the system named is A498 renal.
Experiment [17] has as its system CCRF-CEM leukemia.
Experiment [18] relates to MOLT-4 leukemia.
Experiment [19] relates to SK-MEL-5 melanoma. To be noted: 10 µM unless noted.
The test system of experiment [20] is SN12C renal. To be noted: 10 µM.

Values joined by “and” are separate entries in the source; they are usually repeats but may differ in a detail not shown here. Equal values may be shown once. The panel holds about 83,000 compounds, 20% with a hit somewhere; the sample as a whole holds those more often.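 Single-concentration screen, 48 h exposure, 96-well plates. Endpoint: percent growth. Below 10 = active.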 Active and inactive are the calls of the source.

On to `O=c1ccn(C2CC(O)C(COC(c3ccccc3)(c3ccccc3)c3ccccc3)O2)c(=O)[nH]1` (configuration not stated), for which the growth is 88.9% (inactive) in experiment [1] (10 µM); 33.4% (inactive) in [1] (100 µM); 86% (inactive) in [2] (10 µM); 33.1% (inactive) in experiment [2] (100 µM); 83.2% (inactive) in [3] (10 µM); 57.8% (inactive) in [3] (100 µM). The growth is 98.2% (inactive) in experiment [4] (10 µM); 69.8% (inactive) in experiment [4] (100 µM); 55.5% [100 µM] (inactive) in experiment [5]; 59.5% (inactive) in experiment [6] (10 µM); 15% (inactive) in [6] (100 µM); 82.6% (inactive) in experiment [7] (10 µM). Moreover, the growth in experiment [7] (100 µM) is 29.8% (inactive); in [8], 79.2% (inactive); in [9] (10 µM), 118% (inactive); in experiment [9] (100 µM) it was 45.6% (inactive); in experiment [10] (100 µM) it was 26% (inactive); in experiment [11] (100 µM), 52.8% (inactive). The growth in experiment [12] (10 µM) was 54.6% (inactive); in experiment [12] (100 µM) it was 37.1% (inactive); in experiment [13] (10 µM), 95.4% (inactive); in experiment [13] (100 µM), 87.8% (inactive); in [14] (10 µM), 86.4% (inactive); in [14] (100 µM), 56.9% (inactive). In addition, the growth in experiment [15] (10 µM) was 127% (inactive); in [15] (100 µM) it was 30.3% (inactive); in experiment [16] (10 µM) it was 98.6% (inactive); in experiment [16] (100 µM), 102% (inactive); in experiment [17] (100 µM) it was 45.5% (inactive); in experiment [18] (10 µM), 67.1% (inactive). In addition, the growth in experiment [18] (100 µM) was 9.6% (active).

For the compound `CC(=O)Nc1cc(C)ccc1C`, the growth in experiment [1] (10 µM) is 101% (inactive); in experiment [2] (10 µM), 95.3% (inactive); in experiment [3] (10 µM), 96.2% (inactive); in [4] (10 µM), 101% (inactive); in experiment [5], 101% (inactive); in experiment [6] (10 µM) it was 106% (inactive). In addition, the growth is 93.3% (inactive) in [19]; 98.3% (inactive) in [7] (10 µM); 101% (inactive) in experiment [8]; 105% (inactive) in experiment [9] (10 µM); 101% (inactive) in experiment [10] (10 µM); 99.9% (inactive) in experiment [11] (10 µM). Also, the growth is 101% (inactive) in experiment [20]; 88.1% (inactive) in experiment [12] (10 µM); 96.2% (inactive) in experiment [13] (10 µM); 106% (inactive) in [14] (10 µM); 98.6% (inactive) in [15] (10 µM); 83.8% (inactive) in [16] (10 µM). For the same compound, the values for the growth in experiment [17] (10 µM) and in [18] (10 µM) were 128% (inactive) and 110% (inactive), respectively.

Consider `O=C(/C=C/c1cccnc1)c1ccccc1`, for which the growth was 63.2% (inactive) in experiment [1] (10 µM); 14.1% (inactive) in experiment [2] (10 µM); 87.8% (inactive) in experiment [3] (10 µM); 82.8% (inactive) in [4] (10 µM); 37.3% (inactive) in experiment [5]; 88.1% (inactive) in experiment [6] (10 µM). For the same compound, the growth in experiment [19] was 103% (inactive); in experiment [7] (10 µM), 103% (inactive); in experiment [8], 27.5% (inactive); in [9] (10 µM), 102% (inactive); in experiment [10] (10 µM), 94.2% (inactive); in experiment [11] (10 µM), 103% (inactive). Also, the growth in experiment [12] (10 µM) is 84.1% (inactive); in experiment [13] (10 µM) it was 93.9% (inactive); in experiment [14] (10 µM), 79.8% (inactive); in experiment [16] (10 µM) it was 89.7% (inactive); in [17] (10 µM), 41.3% (inactive); in [18] (10 µM), 82.3% (inactive).

In the case of `Nc1c2ccccc2nc2ccccc12`, the growth was 5.79% (active) and 15.8% (inactive) and 26.5% (inactive) in experiment [1] (10 µM); -21.6% (active) and 20.8% (inactive) and 19.9% (inactive) in experiment [2] (10 µM); 33.1% (inactive) and 51.8% (inactive) and 89.3% (inactive) in [3] (10 µM); 22.5% (inactive) and 39.8% (inactive) in [4] (10 µM); 6.74% (active) and 26.5% (inactive) and 34.7% (inactive) in experiment [5]; 23.7% (inactive) and 9.05% (active) and 41.1% (inactive) in experiment [6] (10 µM). The growth is 5.28% (active) and 19.7% (inactive) and 39.5% (inactive) in experiment [19]; 13.9% (inactive) and 36.3% (inactive) and 27.3% (inactive) in [7] (10 µM); -53.7% (active) and 14.9% (inactive) and 12.4% (inactive) in experiment [8]; 18% (inactive) and 28.2% (inactive) and 82.1% (inactive) in experiment [9] (10 µM); -33.8% (active) and 33.6% (inactive) and 51.8% (inactive) in experiment [10] (10 µM); -24.1% (active) and 43.9% (inactive) and 57.3% (inactive) in experiment [11] (10 µM). For the same compound, the growth in [20] is 12% (inactive) and 33.2% (inactive) and 33.5% (inactive); in experiment [12] (10 µM) it was 12.8% (inactive) and 11.1% (inactive) and 14.2% (inactive); in experiment [13] (10 µM), -13.4% (active) and 48.2% (inactive); in experiment [14] (10 µM) it was 16.9% (inactive) and 25.5% (inactive); in experiment [15] (10 µM), -37.7% (active) and 19.8% (inactive) and 21.5% (inactive); in experiment [16] (10 µM), -0.261% (active) and 37.5% (inactive) and 18.3% (inactive). The growth in [17] (10 µM) was 35.3% (inactive) and 20.5% (inactive) and 50.7% (inactive); in experiment [18] (10 µM) it was 8.47% (active) and 10.2% (inactive) and 12.6% (inactive).

Take `NC(=O)SCC(=O)NNc1ccccc1`: the growth is 89.2% (inactive) in [1] (10 µM); 103% (inactive) in experiment [2] (10 µM); 92.5% (inactive) in experiment [3] (10 µM); 108% (inactive) in experiment [4] (10 µM); 87.8% (inactive) in experiment [5]; 85.7% (inactive) in [6] (10 µM). Besides, the growth in [7] (10 µM) is 70.9% (inactive); in [8], 67.1% (inactive); in experiment [9] (10 µM), 106% (inactive); in experiment [10] (10 µM) it was 87.5% (inactive); in experiment [11] (10 µM) it was 99.4% (inactive); in experiment [12] (10 µM), 78.9% (inactive). Further, the growth was 95.5% (inactive) in [13] (10 µM); 81.1% (inactive) in experiment [14] (10 µM); 92.8% (inactive) in [15] (10 µM); 93.7% (inactive) in experiment [16] (10 µM); 90.4% (inactive) in experiment [17] (10 µM); 111% (inactive) in [18] (10 µM).

(Values after PubChem BioAssay (NCI).)
